Experimental data from PubChem BioAssay (NCI).
Compounds without any hit were thinned out: in the full panel of roughly 83,000, 20% have a hit.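 Cell lines were cultured in 96-well plates, exposed to a single compound concentration, and assessed for percent growth 48 hours later.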 Unmarked numbers belong to inactive results. Activity calls are given as the source filed them. Rule for the calls: active = growth percent below 10; inactive = the rest.

Legend:
Assay in all cases: NCI-60 one-dose screen, 48 h (100 = growth as untreated, 0 = no growth, -100 = all killed)
Conditions in all cases: 10 µM
HCT-15 colon = test system: HCT-15 colon
HT29 colon = test system: HT29 colon
SNB-75 CNS = test system: SNB-75 CNS
SNB-19 CNS = test system: SNB-19 CNS
U251 CNS = test system: U251 CNS
PC-3 prostate = test system: PC-3 prostate
SK-MEL-5 melanoma = test system: SK-MEL-5 melanoma
UACC-62 melanoma = test system: UACC-62 melanoma
LOX IMVI melanoma = test system: LOX IMVI melanoma
SK-MEL-28 melanoma = test system: SK-MEL-28 melanoma
SK-MEL-2 melanoma = test system: SK-MEL-2 melanoma
SN12C renal = test system: SN12C renal
UO-31 renal = test system: UO-31 renal
TK-10 renal = test system: TK-10 renal
ACHN renal = test system: ACHN renal
CAKI-1 renal = test system: CAKI-1 renal
CCRF-CEM leukemia = test system: CCRF-CEM leukemia
MOLT-4 leukemia = test system: MOLT-4 leukemia
A498 renal = test system: A498 renal

Row | SMILES | growth (HCT-15 colon) | growth (HT29 colon) | growth (SNB-75 CNS) | growth (SNB-19 CNS) | growth (U251 CNS) | growth (PC-3 prostate) | growth (SK-MEL-5 melanoma) | growth (UACC-62 melanoma) | growth (LOX IMVI melanoma) | growth (SK-MEL-28 melanoma) | growth (SK-MEL-2 melanoma) | growth (SN12C renal) | growth (UO-31 renal) | growth (TK-10 renal) | growth (ACHN renal) | growth (CAKI-1 renal) | growth (CCRF-CEM leukemia) | growth (MOLT-4 leukemia) | growth (A498 renal)
1 | COc1cc(C2C(C#N)=C(c3c[nH]c4ccccc34)Nc3nc(N)[nH]c(=O)c32)cc(OC)c1OC (stereo not drawn) | 105% | 107% | 80% | 66.5% | 73.6% | 62.8% | 67.4% | 84.2% | 52% | 56.2% | 93.8% | 90.9% | 79.3% | 123% | 95% | 95.2% | 53.5% | 98.2% | 
2 | COc1cc(-c2nc3ccccc3[nH]2)ccc1OCc1nnc(-c2ccc(Br)cc2)o1 | 45.3% | 70.7% | 104% | 104% | 83.9% | 96.2% | 75% | 92.7% | 92.6% | 93.2% | 105% | 85.8% | 79.5% | 130% | 98.6% | 95.5% |  | 63.8% | 79.6%
3 | Clc1ccc(-c2nc(-c3cccs3)cn3ccnc23)cc1 | 31.2% | 41.6% | 68.1% | 88.6% | 82.5% | 62.4% | 53.2% | 60.2% | 61.4% | 92.5% | 70.6% | 85.3% | 45.9% | 60.7% | 91.2% | 59% | 65.3% | 62.4% | 90.5%
4 | COc1ccc(-c2cc(/C=C/C(=O)c3ccc(N)cc3)[nH]n2)cc1OC | 26% | 22.6% | 36.8% | 51.6% | 28.5% | 41.8% | 63.4% | 71.2% | -45.5% (active) | 41.9% | 80.8% | 35.1% | 27.3% | 39.3% | 50.5% | 31% | 7.41% (active) | 7.23% (active) | 52.8%
5 | COc1cc(-c2cc(-c3cc(OC)c(OC)c(OC)c3)nc3nc(N)[nH]c(=O)c23)ccc1Oc1ccnc2cc(Cl)ccc12 | 14.6% | 104% | -8.67% (active) | 59.4% | 23% | 25.9% | 27% | 49.8% | 27.8% | 56.9% | 29.2% | 31.3% | 46.3% |  | 48.4% | 38.7% | 18.2% | 17.7% | 84.9%
6 | Cn1c([N+](=O)[O-])cnc1C=C1C(=O)c2ccccc2C1=O | 23.2% | 56.1% | 51% | 85.1% | 57.2% | 60.1% | 42.6% | 17.5% | 21.7% | 39.2% | 1.67% (active) | 42.9% | 20.7% | 48.8% | 37.4% | 37.3% |  | 21.8% | 
7 | COc1ccc(Nc2nc(NCc3ccccc3)c3ccccc3n2)cc1 | 72.4% | 49% | -33% (active) | 14.4% | 32.9% | 57.3% | 63.9% | 65.3% | 46.8% | 67.7% | 63.4% | 69.5% | 58.9% | 40.6% | 15.6% | 35.7% | 68.4% | 81.8% | 
8 | Cn1c([N+](=O)[O-])cnc1/C=C1\Oc2ccc(Br)cc2C1=O | -40.8% (active) | -31.4% (active) | 8.51% (active) | 1.52% (active) | -29.6% (active) | -24.7% (active) | -89.2% (active) | -73.7% (active) | -52.3% (active) | -13.7% (active) | -49% (active) | -2.34% (active) | -38.4% (active) | -33.3% (active) | -41.6% (active) | -21.6% (active) |  | -14.1% (active) | -29.7% (active)
9 | COc1ccc2nc(-c3ccccc3)cc(C(C)=O)c2c1 | 94.9% | 93.6% | 79.7% | 101% | 99.1% | 84.4% | 98.5% | 91.1% | 92.2% | 108% | 96.6% | 94.9% | 73.8% | 89.7% | 97.7% | 87.9% |  | 73.1% | 74.8%
10 | COc1ccc(-c2oncc2-c2cc(OC)c3c(c2)OCO3)cc1 | 15.9% | 6.55% (active) | -9.45% (active) | 46.2% | 28% | 40.4% | 17.9% | 50.7% | 34.2% | 37% | -1.77% (active) | 35.9% | 39.8% | 48.2% | 41.1% | 22.9% |  | 22.4% | 7.82% (active)
11 | COc1ccc(C(=O)c2sc3nc(-c4cccs4)ccc3c2N)cc1OC | 37.4% | 14% | 52.1% | 71.7% | 59% | 39% | 24.3% | 59% | 55% | 59.2% | 15.7% | 62% | 45.6% |  | 64.7% | 62% | 34.5% | 23.3% | 39.4%
12 | C=CCNC(=S)NN | 90.7% | 55.5% | 95.3% | 94.4% | 77.4% | 58.4% | 99.5% | 99.6% | 97.3% | 104% | 99.1% | 81.7% | 61.7% | 96.2% | 94.1% | 91.6% | 63.2% | 64.6% | 
13 | COc1ccc(-c2cc(/C=C3\C(=O)Nc4cc(Cl)ccc43)[nH]n2)cc1 | 28.6% | 1.13% (active) | -27.5% (active) | 49% | 40.1% | 14% | 25.1% | 32.4% | 38.2% | 50.5% | -0.387% (active) | 41.7% | 27.2% | 58.1% | 44.9% | 29.6% |  | 21.7% | 58.3%
14 | CS(=O)(=O)Nc1ccc(Nc2c3ccccc3nc3cc(Cl)ccc23)cc1 | 39.6% | 22.4% | 30.9% | 44.7% | 19.9% | 33.8% | 18.6% | 36.8% | 19.5% | 72.6% | 74.1% | 13.9% | 0.84% (active) | 55% | 9.36% (active) | 6.38% (active) |  | -5.91% (active) | 48.5%
15 | O=NN(CC(=O)N/N=C/C=C\c1ccccc1)CC(=O)N/N=C/C=C/c1ccccc1 | 94% | 110% | 72.9% | 92.5% | 89% | 85.2% | 84.9% | 101% | 87.6% | 99.4% | 111% | 78.1% | 91.9% | 131% | 86.4% | 91.3% | 94.9% | 96.9% | 105%
16 | COc1cccc2c1O/C(=C\c1ncc([N+](=O)[O-])n1C)C2=O | 5.88% (active) | -20.7% (active) | 39.2% | -2.3% (active) | -11.7% (active) | -21.2% (active) | -92.4% (active) | -77.7% (active) | -58.8% (active) | -25.4% (active) | -51.5% (active) | -54.2% (active) | -34.7% (active) | -33.7% (active) | 7.42% (active) | -26.5% (active) | 8.19% (active) | -1.08% (active) | 
17 | Nc1c(C(=O)NC2CCCCC2)sc2nc3c(cc12)C(=O)CCC3 | 85.8% | 110% | 95% | 97.2% | 93.6% | 92.4% | 95% | 91% | 103% | 94.8% | 97.2% | 93.3% | 94.6% |  | 107% | 90.3% | 98.8% | 90.2% | 88.6%
